Results reported in PubChem BioAssay (NCI).
About 79,000 compounds went through this panel and 15% of them were active in at least one assay; those are over-represented in the sample as a whole. Unmarked numbers belong to inactive results. Activity calls are given as the source filed them. No stated cut-off is given here; in the data, active means growth inhibition above about 70%; inactive means the rest.

Columns and labels:
[1] = NCI Yeast Anticancer Drug Screen. Data for the rad50 strain (AID 155);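 further: 0% = growth of vehicle-only cultures of the same strain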; settings: S. cerevisiae rad50 strain growth inhibition; at 50.0 µM; active compounds read high
How it was run: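 Relative growth inhibition (compound vs vehicle) was measured in yeast with a defined repair-gene alteration.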

[2] = NCI Yeast Anticancer Drug Screen. Data for the mec2-1 strain (AID 157); settings: S. cerevisiae mec2-1 strain, at 50.0 µM, active compounds read high
How it was run: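 Each compound was tested on mec2-1 yeast, a strain altered in DNA damage repair or cell cycle control. Growth inhibition is reported relative to vehicle.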

[3] = NCI Yeast Anticancer Drug Screen. Data for the sgs1 mgt1 strain (AID 161);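 further: 0% = growth of cultures given vehicle only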; settings: S. cerevisiae sgs1 mgt1 strain, at 50.0 µM, active compounds read high
How it was run: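 Inhibition of yeast growth, normalised to vehicle-treated controls, is reported for a strain bearing genetic alterations in DNA damage repair.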

[4] = NCI Yeast Anticancer Drug Screen. Data for the cln2 rad14 strain (AID 165);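 further: 0% = growth equal to vehicle treated cultures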; settings: S. cerevisiae cln2 rad14 strain, at 50.0 µM, active compounds read high
How it was run: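 Test compounds were added to cln2 rad14 yeast cultures; inhibition of growth was then determined by comparison with vehicle treatment.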

[5] = NCI Yeast Anticancer Drug Screen. Data for the bub3 strain (AID 167); settings: S. cerevisiae bub3 mutant strain, at 50.0 µM, active compounds read high
How it was run: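 Screening used yeast with an engineered genetic alteration affecting cell cycle control. Compound-exposed cultures were compared with vehicle cultures, and reduced growth was taken as inhibition.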

[6] = NCI Yeast Anticancer Drug Screen. Data for the mlh1 rad18 strain (AID 175); settings: S. cerevisiae mlh1 rad18 strain growth inhibition; at 50.0 µM; active compounds read high
How it was run: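 Inhibition values reflect reduced growth of mutant yeast versus vehicle-treated controls following compound exposure; the mutations affect DNA damage repair.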

Row | Structure (SMILES) | growth inhibition [1] | growth inhibition [2] | growth inhibition [3] | growth inhibition [4] | growth inhibition [5] | growth inhibition [6]
1 | CCC(=O)C(c1ccccc1)(c1ccccc1)C(C)CN1CCCCCCC1 (centres undefined) | 30.3% | 12.1% | 10.8% | 1.9% | 10.8% | 35.4%
2 | COC(=O)C1C2CC3c4c(c5ccc(OC)cc5n4[N+](=O)[O-])CCN3CC2CC(OC(=O)c2cc(OC)c(OC)c(OC)c2)C1OC (centres undefined) | -14% | -50.5% | -34.4% | -17.9% | -22.2% | -3.9%
3 | OCC(S)CS.[Sb] (centres undefined) | 21.1% | 19.1% | 29.8% | 41% | 44% | 42%
4 | NP(=S)(Oc1ccc(Cl)cc1)Oc1ccc(Cl)cc1 | 96.8% (active) | 65.1% | 97.7% (active) | 60.7% | 49.3% | 91.5% (active)
5 | C(=C/P(c1ccccc1)c1ccccc1)/P(c1ccccc1)c1ccccc1 | 4.05% | 8.95% | 1.9% | -18.4% | 2.75% | 2.7%
6 | CCOP(=O)(CN(CCO)CCO)OCC | -5.85% | 12% | 11.4% | 0% | -6.5% | 4.25%
7 | CCCC(C)C1C(=O)N(C)C(=O)N(C)C1=O (centres undefined) | 14.2% | -1% | 11.4% | 9.9% | -4.75% | 14.9%
8 | Nc1ccc(Cl)c(C(F)(F)F)c1 | 0.85% | -16.6% | -12.1% | -18.4% | -1% | 2.6%
9 | CCCCSP(=S)(SCCCC)c1ccc(Cl)cc1 | 30.7% | 9.4% | 13.8% | 17.6% | 19% | 14.2%
10 | C1CN([PH+](N2CC2)N2CC2)CCO1.C1CN([PH+](N2CC2)N2CC2)CCO1.[I][Pd][I] | 3.9% | 6.7% | -5.7% | -8.05% | 0% | -4.4%
11 | C[N+](C)(C)CC1CCC(C[N+](C)(C)C)C1=NO (centres undefined) | -16.3% | 11.1% | 4.2% | 13.2% | 9.75% | -15.5%
12 | CN1CNC2C(=O)CCC2c2ccccc21 (centres undefined) | -12.2% | -39.8% | -21.3% | -7.4% | -28.9% | -9.1%
13 | Cc1nc2cccc(F)c2c(=O)n1-c1nnc(C2CC2)s1 | -28.6% | -23.5% | -20.2% | 13.5% | -41.2% | -9.05%
14 | CC1(C)OC(C=O)C2CC(=O)c3c(O)cccc3C2(C)O1 (centres undefined) | 33.4% | -1.45% | 12.9% | -4.15% | 11.9% | 0.35%
15 | C=CCc1c[nH]c(=S)[nH]c1=O.[Hg] | 99.1% (active) | 98.8% (active) | 98.8% (active) | 98.8% (active) | 99% (active) | 98.8% (active)
16 | CN(C)P1(=S)NCC(C(C)(C)C)CO1 (centres undefined) | 10.2% | -40.1% | -10.9% | 11.2% | 18.5% | -43.4%
17 | Oc1ccc(C=NCC2CCCC[N-]2)c(O)c1.Oc1ccc(C=NCC2CCCC[N-]2)c(O)c1.[Ni+2] (centres undefined) | 7.3% | 8% | 6.55% | 5.15% | 11.2% | -8.4%
18 | CC(N)C(O)c1ccc(O)cc1 (centres undefined) | -14% | -12% | -21.1% | -4.95% | -39.2% | -44%
19 | CCOP(=S)(OCC)Oc1ccccc1 | -3.8% | -14.5% | -15.2% | -7.6% | -20.9% | 3.5%
20 | COc1ccc(-c2c[se]c(=S)s2)cc1 | 24.1% | 10.8% | -7.35% | -33.5% | 4.2% | 11.3%

Row | Structure (SMILES) | growth inhibition [1] | growth inhibition [2] | growth inhibition [3] | growth inhibition [4] | growth inhibition [5] | growth inhibition [6]
21 | CCC1(CC)C(=O)NC(=O)N(C)C1=O | 33.4% | 10.2% | 31.5% | 28.8% | 8.25% | 24.7%
22 | Cc1nc2ccccc2c(=O)n1-c1ccc(N(CCCl)CCCl)cc1 | -0.6% | -9.25% | -17.1% | -6.9% | 4.8% | 4.5%
23 | CCCCCCCCCC[As](=O)(O)O | 41.8% | 22.2% | 8.6% | 21.9% | 18.9% | 16.9%
24 | CCCCCCCCCCC[CH2][Hg][CH2]CCCCCCCCCCC | 9.8% | -1.05% | 4% | -4.65% | 4.55% | -4.3%
25 | O=[N+]([O-])c1ccc(O)c(CBr)c1 | 35.5% | -5.15% | 7.55% | 18.6% | 13.9% | 4.95%
26 | N.N.N.N.[Co+3].[O-][Cl+3]([O-])([O-])[O-].[OH3+].[OH3+] | -25.4% | -1.15% | -22.3% | 13.9% | -6% | -13.6%
27 | CC1CC2CCC1(CO)CN2 (centres undefined) | -0.45% | 2.3% | 0.1% | 4.65% | 0.85% | 3.9%
28 | N#Cc1ccc(N)cc1 | -2.9% | -7.9% | -37.5% | -10.8% | -18.4% | -16.8%
29 | O=C(O)COc1ccc(Cl)cc1Cl (tested in a mixture with another compound) | -0.5% | -3.35% | 14.7% | -19.1% | -9.5% | -0.9%
30 | O=C(O)CCCC1CCCCC1.[Ni] | -6.95% | 14.8% | -2.1% | 16% | -10.8% | -18.6%
31 | COc1cc(C(=O)O)cc(OC)c1OC | -19.9% | -19.6% | -23.1% | -26.8% | 2.05% | -9.95%
32 | NC(CCl)=NC1CN2CCC1CC2 (centres undefined) | -22.5% | -20.4% | -13.2% | 5.9% | -32.1% | -7.15%
33 | CC1([N+](=O)[O-])COP(=O)(NCc2ccccc2)OC1 (centres undefined) | 11.9% | -20.9% | -9.3% | -4.8% | 6.2% | 2.35%
34 | O=NNc1ccc(Cl)cn1 | -11.5% | 3.75% | 3.1% | -1.45% | -18.3% | 3.3%
35 | c1cnc[c]([Hg][c]2cccnc2)c1 | 40.1% | 56.5% | 37.2% | 73.5% (active) | 88.8% (active) | 53.4%
36 | CCOc1ccc(N)cc1 | -4.65% | 10.9% | -6.05% | 5.85% | 0.45% | 8.65%
37 | CP1CC(Br)C(Br)C1 (centres undefined) | 3.6% | -5% | 19.9% | -7.05% | 6.5% | 2.5%
38 | O=C(COc1ccc(Cl)c(Cl)c1)Nc1cccc(S(=O)(=O)F)c1 | 29.4% | 10.4% | -2.45% | -10.8% | 13.1% | 19.4%
39 | COc1cc2[nH]cc(CN(C)C)c2cc1OC | 3% | -0.55% | -11.2% | -18.9% | -0.25% | -7.35%
